# PubChem BioAssay (NCI)
# Compounds without any hit were thinned out: in the full panel of roughly 79,000, 15% have a hit. Unmarked numbers belong to inactive results. Calls of active or inactive are those of the source. Rule as the data show it: active = growth inhibition above about 70%; inactive = the rest.
# Tests used:
# [1] = NCI Yeast Anticancer Drug Screen. Data for the rad52 strain (AID 147);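 also: 0% = growth of vehicle-treated control cultures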; conditions: S. cerevisiae rad52 mutant growth inhibition, hits give high values
# Procedure, shortened: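 Genetically altered yeast (DNA damage repair defect) treated with compound; inhibition calculated relative to vehicle.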
# [2] = NCI Yeast Anticancer Drug Screen. Data for the wt1 strain (AID 149);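 also: 0% = growth of vehicle-treated wt1 cultures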; conditions: S. cerevisiae wt1 strain (SPY 50644) growth inhibition, hits give high values
# Procedure, shortened: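 Readout: yeast growth inhibition, normalised to vehicle controls, in the wt1 strain exposed to test compounds.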
# [3] = NCI Yeast Anticancer Drug Screen. Data for the rad50EPP+ strain (AID 151);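 also: 0% = growth of vehicle-treated control cultures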; conditions: S. cerevisiae rad50 mutant strain, hits give high values
# Procedure, shortened: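 Strain rad50EPP+; compound exposure; % growth inhibition vs vehicle.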
# [4] = NCI Yeast Anticancer Drug Screen. Data for the mgt1 strain (AID 153); conditions: S. cerevisiae mgt1 mutant growth inhibition, hits give high values
# Procedure, shortened: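 Read-out: yeast growth inhibition vs vehicle control. Strain mgt1, drawn from a panel altered in DNA damage repair or cell cycle control.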
# [5] = NCI Yeast Anticancer Drug Screen. Data for the rad50 strain (AID 155);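 also: 0% = growth of vehicle-only cultures of the same strain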; conditions: S. cerevisiae rad50 strain growth inhibition, hits give high values
# Procedure, shortened: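 Compounds were tested on a yeast strain with an engineered DNA damage repair alteration; the reported value is growth inhibition normalised to vehicle treatment.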
# [6] = NCI Yeast Anticancer Drug Screen. Data for the mec2-1 strain (AID 157); conditions: S. cerevisiae mec2-1 strain, hits give high values
# Procedure, shortened: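 Cells of the genetically defined mec2-1 yeast strain are incubated with test compound. Inhibition of growth is calculated against vehicle-treated controls.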
# [7] = NCI Yeast Anticancer Drug Screen. Data for the rad14 strain (AID 159);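 also: 0% = growth of vehicle-treated control cultures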; conditions: S. cerevisiae rad14 strain growth inhibition, hits give high values
# Procedure, shortened: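 Compound-treated yeast with a defined DNA-repair lesion; growth inhibition normalised to vehicle-treated cultures.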
# [8] = NCI Yeast Anticancer Drug Screen. Data for the sgs1 mgt1 strain (AID 161);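 also: 0% = growth of cultures given vehicle only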; conditions: S. cerevisiae sgs1 mgt1 strain, hits give high values
# Procedure, shortened: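 Test agents were incubated with a DNA-repair-mutant yeast strain. Growth was then read and compared against vehicle-treated controls.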
# [9] = NCI Yeast Anticancer Drug Screen. Data for the CLN2oe strain (AID 163);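 also: 0% = growth of vehicle-only control cultures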; conditions: S. cerevisiae CLN2oe strain, hits give high values
# Procedure, shortened: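 Strain altered in cell-cycle control, incubated with compound; growth compared to solvent-treated controls.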
# [10] = NCI Yeast Anticancer Drug Screen. Data for the cln2 rad14 strain (AID 165);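 also: 0% = growth equal to vehicle treated cultures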; conditions: S. cerevisiae cln2 rad14 strain, hits give high values
# Procedure, shortened: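 The screen exposed genetically defined yeast (cln2 rad14) to test compounds and scored growth inhibition relative to vehicle-treated controls.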
# [11] = NCI Yeast Anticancer Drug Screen. Data for the bub3 strain (AID 167); conditions: S. cerevisiae bub3 mutant strain, hits give high values
# Procedure, shortened: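 Growth of a checkpoint-deficient yeast mutant is measured after compound exposure. Values represent inhibition relative to vehicle.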
# [12] = NCI Yeast Anticancer Drug Screen. Data for the wt2 strain (AID 169);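 also: 0% = growth of vehicle-treated yeast cultures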; conditions: S. cerevisiae wt2 strain growth inhibition, hits give high values
# Procedure, shortened: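 Steps: yeast strain treated with compound; growth recorded; inhibition calculated relative to cultures given vehicle alone.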
# [13] = NCI Yeast Anticancer Drug Screen. Data for the mlh1 strain (AID 171);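 also: 0% = growth of vehicle-treated control cultures of the same strain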; conditions: S. cerevisiae mlh1 strain growth inhibition, hits give high values
# Procedure, shortened: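 Yeast screen: mutant strain plus compound, growth scored against vehicle control wells.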
# [14] = NCI Yeast Anticancer Drug Screen. Data for the sgs1 strain (AID 173);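 also: 0% = growth of vehicle-only control cultures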; conditions: S. cerevisiae sgs1 mutant, hits give high values
# Procedure, shortened: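 Inhibition of yeast growth served as the measure. The mutant strain was treated with each compound, and growth was normalised to cultures receiving vehicle alone.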
# [15] = NCI Yeast Anticancer Drug Screen. Data for the mlh1 rad18 strain (AID 175); conditions: S. cerevisiae mlh1 rad18 strain growth inhibition, hits give high values
# Procedure, shortened: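 Compound-treated yeast growth, normalised to vehicle controls. Strain bears defined DNA repair mutations.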
# [16] = NCI Yeast Anticancer Drug Screen. Data for the rad18 strain (AID 177); conditions: S. cerevisiae rad18 mutant growth inhibition, hits give high values
# Procedure, shortened: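 Inhibition values reflect reduced yeast growth compared with vehicle-treated controls, using a strain engineered with a DNA damage repair defect.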
# [17] = at 5.0 µM (retest, dose inferred, filed as 0.5)
# [18] = at 50.0 µM (retest, dose inferred, filed as 5.0)
structure (smiles),measurement,setting,value
CN(Cc1cnc2nc(N)nc(N)c2n1)c1ccc(C(=O)NC(CCC(=O)O)C(=O)O)c2ccccc12 (configuration not stated),growth inhibition,[1]; at 1.2 µM,16%
same,growth inhibition,[1]; at 3.7 µM,24%
same,growth inhibition,[1]; at 11.0 µM,66%
same,growth inhibition,[1]; at 33.0 µM,90% (active)
same,growth inhibition,[1]; at 100.0 µM,93% (active)
same,growth inhibition,[2]; at 1.2 µM,12%
same,growth inhibition,[2]; at 3.7 µM,17%
same,growth inhibition,[2]; at 11.0 µM,28%
same,growth inhibition,[2]; at 33.0 µM,69%
same,growth inhibition,[2]; at 100.0 µM,90% (active)
same,growth inhibition,[3]; at 1.2 µM,5%
same,growth inhibition,[3]; at 3.7 µM,24%
same,growth inhibition,[3]; at 11.0 µM,41%
same,growth inhibition,[3]; at 33.0 µM,57%
same,growth inhibition,[3]; at 100.0 µM,79% (active)
same,growth inhibition,[4]; at 1.2 µM,-18%
same,growth inhibition,[4]; at 3.7 µM,1%
same,growth inhibition,[4]; at 11.0 µM,25%
same,growth inhibition,[4]; at 33.0 µM,51%
same,growth inhibition,[4]; at 100.0 µM,79% (active)
same,growth inhibition,[5]; at 1.2 µM,-2%
same,growth inhibition,[5]; at 3.7 µM,22%
same,growth inhibition,[5]; [17],-4%
same,growth inhibition,[5]; at 11.0 µM,60%
same,growth inhibition,[5]; at 33.0 µM,89% (active)
same,growth inhibition,[5]; [18],80% (active)
same,growth inhibition,[5]; at 50.0 µM,81.2% (active)
same,growth inhibition,[5]; at 100.0 µM,92% (active)
same,growth inhibition,[6]; at 1.2 µM,17%
same,growth inhibition,[6]; at 3.7 µM,72% (active)
same,growth inhibition,[6]; [17],72% (active)
same,growth inhibition,[6]; at 11.0 µM,92% (active)
same,growth inhibition,[6]; at 33.0 µM,95% (active)
same,growth inhibition,[6]; [18],94% (active)
same,growth inhibition,[6]; at 50.0 µM,87.2% (active)
same,growth inhibition,[6]; at 100.0 µM,96% (active)
same,growth inhibition,[7]; at 1.2 µM,-2%
same,growth inhibition,[7]; at 3.7 µM,11%
same,growth inhibition,[7]; at 11.0 µM,49%
same,growth inhibition,[7]; at 33.0 µM,82% (active)
same,growth inhibition,[7]; at 100.0 µM,91% (active)
same,growth inhibition,[8]; [17],27%
same,growth inhibition,[8]; [18],71% (active)
same,growth inhibition,[8]; at 50.0 µM,72.7% (active)
same,growth inhibition,[9]; at 1.2 µM,-14%
same,growth inhibition,[9]; at 3.7 µM,-12%
same,growth inhibition,[9]; at 11.0 µM,-28%
same,growth inhibition,[9]; at 33.0 µM,7%
same,growth inhibition,[9]; at 100.0 µM,58%
same,growth inhibition,[10]; [17],-6%
same,growth inhibition,[10]; [18],45%
same,growth inhibition,[10]; at 50.0 µM,35.1%
same,growth inhibition,[11]; at 1.2 µM,-5%
same,growth inhibition,[11]; at 3.7 µM,-7%
same,growth inhibition,[11]; [17],-49%
same,growth inhibition,[11]; at 11.0 µM,2%
same,growth inhibition,[11]; at 33.0 µM,57%
same,growth inhibition,[11]; [18],72% (active)
same,growth inhibition,[11]; at 50.0 µM,80.3% (active)
same,growth inhibition,[11]; at 100.0 µM,84% (active)
same,growth inhibition,[12]; at 1.2 µM,-50%
same,growth inhibition,[12]; at 3.7 µM,-45%
same,growth inhibition,[12]; at 11.0 µM,-4%
same,growth inhibition,[12]; at 33.0 µM,39%
same,growth inhibition,[12]; at 100.0 µM,78% (active)
same,growth inhibition,[13]; at 1.2 µM,17%
same,growth inhibition,[13]; at 3.7 µM,32%
same,growth inhibition,[13]; at 11.0 µM,42%
same,growth inhibition,[13]; at 33.0 µM,66%
same,growth inhibition,[13]; at 100.0 µM,83% (active)
same,growth inhibition,[14]; at 1.2 µM,26%
same,growth inhibition,[14]; at 3.7 µM,36%
same,growth inhibition,[14]; at 11.0 µM,58%
same,growth inhibition,[14]; at 33.0 µM,82% (active)
same,growth inhibition,[14]; at 100.0 µM,85% (active)
same,growth inhibition,[15]; [17],-13%
same,growth inhibition,[15]; [18],72% (active)
same,growth inhibition,[16]; at 1.2 µM,17%
same,growth inhibition,[16]; at 3.7 µM,25%
same,growth inhibition,[16]; at 11.0 µM,38%
same,growth inhibition,[16]; at 33.0 µM,79% (active)
same,growth inhibition,[16]; at 100.0 µM,89% (active)
Cn1ncc2cc3c(Nc4ccc(Cl)cc4)cccc3nc21,growth inhibition,[1]; at 1.2 µM,2%
same,growth inhibition,[1]; at 3.7 µM,2%
same,growth inhibition,[1]; at 11.0 µM,6%
same,growth inhibition,[1]; at 33.0 µM,39%
same,growth inhibition,[1]; at 100.0 µM,96% (active)
same,growth inhibition,[2]; at 1.2 µM,0%
same,growth inhibition,[2]; at 3.7 µM,-2%
same,growth inhibition,[2]; at 11.0 µM,-2%
same,growth inhibition,[2]; at 33.0 µM,0%
same,growth inhibition,[2]; at 100.0 µM,12%
same,growth inhibition,[3]; at 1.2 µM,0%
same,growth inhibition,[3]; at 3.7 µM,1%
same,growth inhibition,[3]; at 11.0 µM,2%
same,growth inhibition,[3]; at 33.0 µM,7%
same,growth inhibition,[3]; at 100.0 µM,36%
same,growth inhibition,[4]; at 1.2 µM,-1%
same,growth inhibition,[4]; at 3.7 µM,0%
same,growth inhibition,[4]; at 11.0 µM,-4%
same,growth inhibition,[4]; at 33.0 µM,-3%
same,growth inhibition,[4]; at 100.0 µM,9%
same,growth inhibition,[5]; at 1.2 µM,2%
same,growth inhibition,[5]; at 3.7 µM,5%
same,growth inhibition,[5]; [17],25%
same,growth inhibition,[5]; at 11.0 µM,10%
same,growth inhibition,[5]; at 33.0 µM,42%
same,growth inhibition,[5]; [18],83% (active)
same,growth inhibition,[5]; at 50.0 µM,59.9%
same,growth inhibition,[5]; at 100.0 µM,95% (active)
same,growth inhibition,[6]; at 1.2 µM,-5%
same,growth inhibition,[6]; at 3.7 µM,-7%
same,growth inhibition,[6]; [17],0%
same,growth inhibition,[6]; at 11.0 µM,-3%
same,growth inhibition,[6]; at 33.0 µM,-4%
same,growth inhibition,[6]; [18],5%
same,growth inhibition,[6]; at 50.0 µM,8.6%
same,growth inhibition,[6]; at 100.0 µM,6%
same,growth inhibition,[7]; at 1.2 µM,-2%
same,growth inhibition,[7]; at 3.7 µM,-2%
same,growth inhibition,[7]; at 11.0 µM,-3%
same,growth inhibition,[7]; at 33.0 µM,-3%
same,growth inhibition,[7]; at 100.0 µM,29%
same,growth inhibition,[8]; [17],-1%
same,growth inhibition,[8]; [18],-2%
same,growth inhibition,[8]; at 50.0 µM,-10.4%
same,growth inhibition,[9]; at 1.2 µM,-5%
same,growth inhibition,[9]; at 3.7 µM,-4%
same,growth inhibition,[9]; at 11.0 µM,-5%
same,growth inhibition,[9]; at 33.0 µM,-3%
same,growth inhibition,[9]; at 100.0 µM,-6%
same,growth inhibition,[11]; at 1.2 µM,-3%
same,growth inhibition,[11]; at 3.7 µM,-5%
same,growth inhibition,[11]; [17],-7%
same,growth inhibition,[11]; at 11.0 µM,-7%
same,growth inhibition,[11]; at 33.0 µM,-11%
same,growth inhibition,[11]; [18],1%
same,growth inhibition,[11]; at 50.0 µM,44.6%
same,growth inhibition,[11]; at 100.0 µM,-7%
same,growth inhibition,[14]; at 1.2 µM,-2%
same,growth inhibition,[14]; at 3.7 µM,-2%
same,growth inhibition,[14]; at 11.0 µM,-3%
same,growth inhibition,[14]; at 33.0 µM,0%
same,growth inhibition,[14]; at 100.0 µM,42%
same,growth inhibition,[15]; [17],-2%
same,growth inhibition,[15]; [18],7%
same,growth inhibition,[15]; at 50.0 µM,2.05%
same,growth inhibition,[16]; at 1.2 µM,-2%
same,growth inhibition,[16]; at 3.7 µM,-4%
same,growth inhibition,[16]; at 11.0 µM,-3%
same,growth inhibition,[16]; at 33.0 µM,-2%
same,growth inhibition,[16]; at 100.0 µM,52%
